# Screens (PubChem BioAssay)
# MEKK2wt PB1 HTS: raises or lowers MEK5 binding to wildtype human MEKK2 PB1 domain. bead flow cytometry, Alexa488-MEK5 binding to MEKK2 WT; actives lie on both sides. binding response (% of control), % at 10 µM. 290,000 tested, 1.1% active. AID 1531; in the data active = binding response below about 67% or above about 130%
# Arbovirus inh: blocks arbovirus infection. arbovirus infection cell-based antiviral screen. inhibition, % at 10 µM. 200,000 tested, 0.37% active. AID 1251; in the data active = inhibition above about 30%
# Pf gametocyte: P. falciparum stage V gametocyte viability inhibition | P. falciparum stage V gametocytes, ATP luminescence, 24 h | inhibition, % at 10.9 µM | 150,000 tested, 0.065% active | AID 743093;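 active = inhibition above the mean plus 3 SD of compounds within the control limits, set per campaign, cut at about 38% in these data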;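 also: 0% = DMSO wells and 100% = medium only without gametocytes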
# MEKK3 PB1 HTS: modulators (inhibitors or enhancers) of MEK5 binding to human MEKK3 PB1 domain | Q99759 | binding response (% of control), % at 10 µM | bead-based flow cytometry, Alexa488-MEK5 binding to MEKK3; actives lie on both sides; 0 = blocked by unlabeled MEK5, 100 = vehicle | 290,000 tested, 1.4% active | AID 1529;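 active = binding response more than 3 SD above or below the average of its plate-row segment, actives on both sides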;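 also: Alexa488 bead fluorescence after subtracting the streptavidin-only scavenger bead signal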
# Target sequence (Q99759 whole entry, looked up, the tested form may be a part): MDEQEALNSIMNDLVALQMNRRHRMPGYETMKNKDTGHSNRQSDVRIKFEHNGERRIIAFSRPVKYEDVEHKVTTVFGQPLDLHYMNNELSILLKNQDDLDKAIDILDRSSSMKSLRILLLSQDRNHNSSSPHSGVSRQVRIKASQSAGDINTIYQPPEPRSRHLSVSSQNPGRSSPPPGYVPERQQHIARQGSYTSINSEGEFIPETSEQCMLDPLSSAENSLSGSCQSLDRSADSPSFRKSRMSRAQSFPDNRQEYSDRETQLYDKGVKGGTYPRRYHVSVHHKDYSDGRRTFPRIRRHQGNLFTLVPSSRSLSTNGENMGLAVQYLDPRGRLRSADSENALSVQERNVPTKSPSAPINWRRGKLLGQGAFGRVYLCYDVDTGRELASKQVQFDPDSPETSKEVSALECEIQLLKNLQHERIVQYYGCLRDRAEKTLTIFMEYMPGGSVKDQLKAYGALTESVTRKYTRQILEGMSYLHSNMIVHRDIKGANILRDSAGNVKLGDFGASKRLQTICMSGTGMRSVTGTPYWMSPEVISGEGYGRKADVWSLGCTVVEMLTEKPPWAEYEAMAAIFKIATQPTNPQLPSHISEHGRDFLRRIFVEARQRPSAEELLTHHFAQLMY
# MEKK2mut PB1 HTS: signal of MEK5 binding to mutant human MEKK2 PB1 domain | bead flow cytometry, Alexa488-MEK5 binding to MEKK2 mutant | percent response, % at 10 µM | 290,000 tested, 0.35% active | AID 1530; in the data active = percent response above about 24%, passing the limit was not always enough
# Numbers without * were called inactive; / = not tested or not shown; [ ] = remark or other dose. A selection: hits, their analogues and other compounds. The true share with any hit is near 2.4%.
SMILES,MEKK2wt PB1 HTS,Arbovirus inh,Pf gametocyte,MEKK3 PB1 HTS,MEKK2mut PB1 HTS
COc1cc(N2CCCC2)c(OC)cc1/C=C(/C#N)c1cccc(F)c1,101,-5,/,97,155*
CC(C)(CO)CNC(=O)CC1C(=O)NCCN1CC(c1ccccc1)c1ccccc1 (centres undefined),114,32*,-3,91,12
O=C(c1ccccc1F)N1CCN(S(=O)(=O)c2ccc3c(c2)OCCO3)CC1,103,24,/,103,2
Cc1[nH]c2ccccc2c1/C=N/Nc1ccc(F)cc1F,0.0*,-38,/,131,6
Cc1cc(C)c(NC(=S)NC(=O)c2ccc(-c3ccccc3)cc2)c(C)c1,94,30*,/,100,0
COc1ccc(C)cc1NC(=O)NNS(=O)(=O)c1ccc(NC(C)=O)cc1,47*[inhibitor],/,/,39*[inhibitor],-8
CCn1c(=O)c(-c2ccccc2)c(O)c2ccccc21,99,9,-7,96,-2
COc1ccc(OC)c(NC(=O)c2ccno2)c1,103,4,/,98,5
C/C=C/c1ccc(OCC(O)CNCCc2ccc(OC)cc2)c(OC)c1 (centres undefined),120,/,/,103,8
CCN1CCN(C(=O)C(=O)c2cn(CC(=O)N3CCCCCC3)c3ccccc23)CC1,56*,/,/,102,9
Cn1nc(-c2ccc(Cl)cc2)c2cc(C(=O)NC3CC3)sc21,105,-15,/,107,3
Cn1c(=N)n(CC(=O)c2ccc(Br)cc2)c2ccccc21,/,/,-5,/,/
Cc1ccc(S(=O)(=O)CCSc2cccc(C(=O)Nc3ccccc3C(=O)O)c2)cc1,110,44*,-2,105,2
CCOc1ccc(S(=O)(=O)NC2CCCC2)cc1,106,/,/,104,12
CC(=O)NCCOc1cccc2ccccc12,106,-3,/,100,3
COc1ccc(S(=O)(=O)Nc2ccc(F)c(F)c2)cc1C(=O)N1CCOCC1,102,/,/,99,-4
Oc1ccc(Br)cc1-c1nc2cnccn2c1NC1CCCC1,99,62*,/,102,0
CCN1CCN(C(=O)/C(=C/c2ccco2)NC(=O)c2ccccc2)CC1,95,/,/,100,0
Cc1ccc2nc(-c3ccccc3Cl)cc(C(=O)Nc3cc(C)on3)c2c1,91,34*,10,93,-8
Cc1ccccc1-c1nc(P(=O)(c2ccccc2)c2ccccc2)c(N2CCOCC2)o1,98,/,7,98,-6
CCOC1=C/C(=C/c2c(N)n3nc(-c4ccccc4)sc3nc2=O)C=CC1=O,105,33*,-26,115,0
Cc1ccc(C(=O)c2cc([N+](=O)[O-])ccc2N2CCOCC2)cc1C,111,-18,/,144*,1
O=C(NNC(=S)Nc1cccc(C(F)(F)F)c1)c1cccc(Cl)c1,99,-8,0,100,-1
CCC(C)C(NC(=O)C1CCC(C)CC1)C(=O)Nc1ccc(OC)cc1 (centres undefined),96,/,/,92,-6
CCCCN(C)CCNC(=O)c1cc(-c2cccnc2)nc2ccc(S(=O)(=O)N3CCC(C)CC3)cc12,136*,/,/,103,14
SMILES,MEKK2wt PB1 HTS,Arbovirus inh,Pf gametocyte,MEKK3 PB1 HTS,MEKK2mut PB1 HTS
O=C(CO/N=C/c1ccccc1OC(F)F)N1CCc2ccccc21,103,-4,-18,101,19
O=C(NC(=S)Nc1ccc2nc[nH]c2c1)c1ccccc1,111,/,/,105,9
Cc1ccc(-n2[nH]c3c4c(ccc3c2=O)C(=O)c2ccccc2C4=O)cc1,104,4,61*,96,1
CCCOc1cc(N(CC)CC)ccc1/C=C(/C#N)c1nc2ccc(C)cc2[nH]1,57*,-1,10,111,87*
COCCn1c(-c2ccc(Cl)cc2)cnc1SCC(=O)NCc1cccs1,107,58*,-1,105,9
CC(=O)Nc1ccc(Nc2c3c4c(cccc4n(C)c2=O)C(=O)c2ccccc2-3)cc1,90,-2,-3,83,-5
COCCCNC(=O)COc1ccc(Cl)c(C)c1,92,-2,-12,87,-5
